In PubChem BioAssay AID588726 (The Scripps Research Institute Molecular Screening Center, 2011):
Out of some 360,000 compounds screened, about 8,200 (2.3%) were called active. The sample holds actives, similar compounds and a random draw of the others, so the mix is not that of the screen. No stated cut-off is given here; in the data, active means inhibition above about 27%; inactive means the rest.

The molecules below were run against Fructose-bisphosphate aldolase (Mycobacterium tuberculosis (strain ATCC 25618 / H37Rv)) (UniProt P9WQA3) (assay: Mtb FBA enzyme inhibitors, primary screen, biochemical, fluorescence, strain H37Rv (AID 588726;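 further: 0% = vehicle and 100% = reference inhibitor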)). Conditions: purified M. tuberculosis FBA, fluorescence read-out, at 1 µM, hits give high values.
Sequence of Fructose-bisphosphate aldolase (Mycobacterium tuberculosis (strain ATCC 25618 / H37Rv)) (P9WQA3 whole entry, looked up): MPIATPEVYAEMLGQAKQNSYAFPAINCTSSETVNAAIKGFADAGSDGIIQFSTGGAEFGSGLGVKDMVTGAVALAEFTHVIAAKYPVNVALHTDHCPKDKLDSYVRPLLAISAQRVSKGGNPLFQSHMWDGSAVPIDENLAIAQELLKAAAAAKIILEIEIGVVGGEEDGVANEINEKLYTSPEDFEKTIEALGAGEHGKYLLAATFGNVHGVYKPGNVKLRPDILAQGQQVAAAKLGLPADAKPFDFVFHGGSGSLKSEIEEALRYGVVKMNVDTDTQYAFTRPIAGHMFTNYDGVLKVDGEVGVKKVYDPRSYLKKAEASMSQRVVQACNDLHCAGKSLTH

Structure (SMILES)	inhibition
CCN(CC)c1ncnc2c1ncn2[C@H]1CN(Cc2cccs2)C[C@@H](CO)O1	1.17% (inactive)
Cc1cccc(C)c1N1C(=O)CN(Cc2ccccc2)C1=S	3.51% (inactive)
CCC(C)(C)C1CCC(=NNC(=O)c2ccc(Br)o2)CC1 (stereo not given)	-1.67% (inactive)
CC(C)(C)C(=O)CSc1nc2ccccc2o1	2.23% (inactive)
COc1cc(OC)cc(C(=O)N[C@H](C(=O)Nc2nc3ccccc3[nH]2)C(C)C)c1	-0.55% (inactive)
CN(Cc1ccccc1Cl)C(=O)C1CCC(=O)N(CCc2cccc(F)c2)C1 (stereo not given)	-0.04% (inactive)
COC(=O)c1cc2n(n1)CCCNC2=O	3.15% (inactive)
O=C(COc1cc(Cl)c(Cl)cc1Cl)NC(=O)NC1CCCC1	5.04% (inactive)
CN(CCOc1ccccc1)C(=O)c1cc(COc2c(F)cccc2F)on1	-3.64% (inactive)
Cc1ccc(C(=O)c2coc3ccc(O)c(CN(C)C)c23)cc1	-0.7% (inactive)
COc1cc(N)c(Cl)cc1C(=O)OCC(=O)c1ccc2c(c1)NC(=O)CO2	-2.6% (inactive)
COc1cc(OC)c(C2=NOC(C(=O)Nc3c(C)n(C)n(-c4ccccc4)c3=O)C2)cc1Cl (stereo not given)	-0.74% (inactive)
CCOC(=O)c1ccn(-c2nc(-c3ccco3)cc(C(F)(F)F)n2)n1	10.6% (inactive)
O=C(CNC(=O)OCc1ccccc1)Oc1cc2oc(=O)cc(-c3ccccc3)c2cc1Cl	36.7% (active)
COCCNc1nc(-n2nc(C)cc2C)nc2sc3c(c12)CCCC3	35.2% (active)
CCOc1ccc(C2C(C#N)=C(N)N(N(C)C)C3=C2C(=O)CCC3)cc1 (stereo not given)	-0.23% (inactive)
COCCCNC(=S)N(CCN(C)C)Cc1cc2cc3c(cc2[nH]c1=O)OCCO3	28.8% (active)
CC(C)NC(=S)Nc1cccc2cnccc12	-1.91% (inactive)
O=C1CC2(CCN(C(=O)COc3ccc(F)cc3)CC2)Oc2ccccc21	6.06% (inactive)
CN(C(=O)c1ccccn1)c1nnc(-c2ccccn2)s1	31.6% (active)

Structure (SMILES)	inhibition
O=C(NCCc1ccccc1)c1ccc2c(c1)N(Cc1ccccc1)CCS2	43.6% (active)
CCN(C(=O)c1cc([N+](=O)[O-])ccc1NCc1cccnc1)c1ccccc1	2.57% (inactive)
Cc1cc(Cl)c2oc(C(=O)N(C)C(C)c3ccccn3)c(C)c2c1 (stereo not given)	5.49% (inactive)
CCOC(=O)C1CCN(C(=O)Cn2cc(C#N)c3ccccc32)CC1	1% (inactive)
CCOC(=O)N1CCC(NC(=O)c2cnn3ccccc23)CC1	30.3% (active)
CN1OC(COC(=O)c2ccc(Cl)cc2)CC1c1ccccc1 (stereo not given)	0.19% (inactive)
Cc1ccc2nc(-c3ccco3)c(Cc3cccc(Cl)c3)n2c1	30.3% (active)
CCCc1cc(C(=O)N2CCCC(CO)(CCCc3ccccc3)C2)n(C)n1 (stereo not given)	-1.51% (inactive)
COC[C@@H]1NS(=O)(=O)c2ccc(Br)cc2O[C@H]1c1ccccc1	-2.58% (inactive)
O=S1(=O)CCOC[C@H](Cc2ccccc2)N1Cc1ccccc1Br	-3.56% (inactive)
CC(C)=NN1C(=O)c2ccccc2NC1(C)C	36.7% (active)
CCc1ccc(Oc2coc3cc(OC(=O)c4cc5ccccc5oc4=O)ccc3c2=O)cc1	13.1% (inactive)
Cc1nn(-c2ncccn2)c2c1C(=O)CC(C)(C)C2Br (stereo not given)	4.4% (inactive)
Cc1ccc(C(CNC(=O)Nc2cccc(C)c2)N2CCN(C)CC2)cc1 (stereo not given)	2.29% (inactive)
CCOC(=O)c1ccc(-c2ccc3ncnc(N(C)Cc4sccc4C)c3c2)o1	171% (active)
Cc1c(Br)c([N+](=O)[O-])nn1C(C)C(=O)Nc1nccs1 (stereo not given)	0.22% (inactive)
CC/C(=N\NC(=O)c1c(C)nc2ccccn12)c1ccc(Cl)cc1	1.77% (inactive)
CN(C)/C(CN1CCCCC1)=C1\N=C(c2ccccc2)OC1=O	-2.21% (inactive)
COC(=O)c1ccc([C@@H](O)[C@H](C)C(=O)CC(=O)OC(C)(C)C)cc1	0.55% (inactive)
CCc1ccc(OCC(O)CN2CCN(CCO)CC2)cc1 (stereo not given)	-0.21% (inactive)

Structure (SMILES)	inhibition
CC(C)(C)OC(=O)Nc1ccc([C@@H](NC(=O)OC(C)(C)C)C(=O)OC(C)(C)C)cc1	-1.85% (inactive)
Cc1ccc(Cn2cc(C(=O)NN)c(=O)c3ccc(F)cc32)cc1	-0.43% (inactive)
C=Cn1c(C(=O)O)ccc1-c1ccc(OC)cc1	1.98% (inactive)
COc1ccc(N)c(C)c1	1.98% (inactive)
O=c1c2[nH]c3ccc(Cl)cc3c2ncn1Cc1ccccn1	-2.42% (inactive)
COc1ccc(CCNC(=O)Nc2ccc3c(c2)c(=O)n(C)n3C)cc1OC	156% (active)
COc1ccc(-c2nc(N)sc2C2(O)C(=O)Nc3c(Br)cc(F)cc32)cc1OC (stereo not given)	5.75% (inactive)
O=C(c1ccc(Cl)cc1)n1cnc2ccccc21	5.13% (inactive)
CCNC(=O)c1cccc(NC(=O)C2CC(=O)N(CCc3ccccc3)C2)c1 (stereo not given)	3.18% (inactive)
CC(=O)C1=C(C)NC(C)=C(C(C)=O)C1c1cn(-c2ccccc2)nc1-c1cccs1	0.45% (inactive)
CCc1ccc(N2CC(C(=O)NC3=NCCS3)CC2=O)cc1 (stereo not given)	4.59% (inactive)
CCC(=O)Nc1ccccc1C(=O)N1CCN(Cc2ccccc2)CC1	1.09% (inactive)
O=C(Cn1nnc(-c2ccccc2)n1)NC(=O)NC1CCCC1	0.56% (inactive)
CC1(C)C2CC[C@]3(C)C(CC=C4[C@@H]5C[C@@](C)(CO)CC[C@]5(C(=O)O)CC[C@]43C)[C@@]2(C)CC[C@@H]1O (stereo not given in full)	0.29% (inactive)
Cc1ccc2c(C(=O)CN3CCCC3)c(C)[nH]c2c1	-0.06% (inactive)
OC(Cn1c2ccccc2c2ccccc21)C[n+]1ccccc1 (stereo not given)	-1.64% (inactive)
CC1CCCC(NC(=O)COC(=O)[C@@H]2CC(O)CN2S(=O)(=O)c2ccc3c(c2)OCCO3)C1C (stereo not given in full)	0.53% (inactive)
O=c1c(-c2ccccc2)coc2cc(O)ccc12	32.2% (active)
CCc1c(C)nc2cc(-c3cccs3)[nH]n2c1=O	27.4% (active)
COCc1c(N)c(C)nc(Cl)c1C#N	7.26% (inactive)
